# Laboratory results from ChEMBL document CHEMBL1961873, “Compounds: GSK PKIS; Assays: Nanosyn kinase panel” (2012).
# Tests used:
# [1] = target: T1, Inhibitor of nuclear factor kappa-B kinase subunit epsilon (Homo sapiens) (UniProt Q14164); details: at 1 µM;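 further: reported values are averaged percent inhibition figures against human IKKε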
# T1 sequence (whole entry): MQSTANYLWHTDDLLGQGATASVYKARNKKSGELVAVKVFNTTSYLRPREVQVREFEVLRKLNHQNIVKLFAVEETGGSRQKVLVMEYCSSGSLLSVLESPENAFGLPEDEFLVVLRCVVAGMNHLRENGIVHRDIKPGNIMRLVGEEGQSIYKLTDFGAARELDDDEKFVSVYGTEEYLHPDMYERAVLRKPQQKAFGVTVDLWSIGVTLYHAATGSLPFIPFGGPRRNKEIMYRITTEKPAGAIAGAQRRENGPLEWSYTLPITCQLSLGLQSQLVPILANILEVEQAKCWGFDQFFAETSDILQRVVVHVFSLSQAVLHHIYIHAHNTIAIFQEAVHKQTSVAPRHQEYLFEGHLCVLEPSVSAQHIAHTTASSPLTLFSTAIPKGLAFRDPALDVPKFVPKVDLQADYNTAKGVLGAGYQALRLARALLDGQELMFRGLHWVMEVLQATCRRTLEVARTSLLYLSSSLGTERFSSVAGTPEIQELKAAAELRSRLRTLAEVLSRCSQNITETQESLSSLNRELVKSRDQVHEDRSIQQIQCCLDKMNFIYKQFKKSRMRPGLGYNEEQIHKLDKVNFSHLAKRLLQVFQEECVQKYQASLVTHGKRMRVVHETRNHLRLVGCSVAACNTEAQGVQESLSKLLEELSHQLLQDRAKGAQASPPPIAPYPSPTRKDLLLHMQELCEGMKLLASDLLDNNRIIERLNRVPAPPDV
# [2] = target: T2, Serine/threonine-protein kinase Nek1 (Homo sapiens) (UniProt Q96PY6); details: at 0.1 µM
# T2 sequence (whole entry): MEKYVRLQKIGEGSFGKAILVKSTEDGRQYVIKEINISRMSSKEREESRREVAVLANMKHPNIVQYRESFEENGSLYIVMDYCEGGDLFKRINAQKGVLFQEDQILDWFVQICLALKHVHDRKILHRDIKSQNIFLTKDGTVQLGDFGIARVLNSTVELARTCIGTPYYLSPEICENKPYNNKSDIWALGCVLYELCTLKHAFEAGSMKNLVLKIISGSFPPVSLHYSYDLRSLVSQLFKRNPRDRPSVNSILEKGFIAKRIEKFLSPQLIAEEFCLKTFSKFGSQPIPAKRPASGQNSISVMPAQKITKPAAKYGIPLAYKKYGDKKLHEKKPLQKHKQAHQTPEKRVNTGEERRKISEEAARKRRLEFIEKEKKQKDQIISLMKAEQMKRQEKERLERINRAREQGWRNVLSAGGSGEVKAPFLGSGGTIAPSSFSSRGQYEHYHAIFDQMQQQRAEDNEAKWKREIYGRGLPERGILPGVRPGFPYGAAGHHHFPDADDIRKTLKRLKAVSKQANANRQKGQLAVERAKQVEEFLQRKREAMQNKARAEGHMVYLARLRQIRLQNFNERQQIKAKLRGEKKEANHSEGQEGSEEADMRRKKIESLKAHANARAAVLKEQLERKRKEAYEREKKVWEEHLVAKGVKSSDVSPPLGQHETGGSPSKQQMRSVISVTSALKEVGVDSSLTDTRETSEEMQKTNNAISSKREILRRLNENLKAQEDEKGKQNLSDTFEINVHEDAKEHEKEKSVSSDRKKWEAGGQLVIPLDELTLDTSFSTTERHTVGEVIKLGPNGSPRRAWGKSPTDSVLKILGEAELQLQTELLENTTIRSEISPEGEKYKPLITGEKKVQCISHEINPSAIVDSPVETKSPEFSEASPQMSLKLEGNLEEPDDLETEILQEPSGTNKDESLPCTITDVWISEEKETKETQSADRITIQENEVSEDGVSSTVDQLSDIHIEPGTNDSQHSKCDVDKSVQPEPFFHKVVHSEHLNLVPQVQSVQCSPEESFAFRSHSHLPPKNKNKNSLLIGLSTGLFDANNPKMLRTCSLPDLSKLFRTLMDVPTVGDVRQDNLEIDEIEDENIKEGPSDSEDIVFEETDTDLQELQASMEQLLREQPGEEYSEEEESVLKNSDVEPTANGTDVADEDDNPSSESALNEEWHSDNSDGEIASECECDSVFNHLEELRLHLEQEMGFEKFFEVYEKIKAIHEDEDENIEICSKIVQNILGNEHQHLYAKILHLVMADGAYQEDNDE
# [3] = target: T2, Serine/threonine-protein kinase Nek1 (Homo sapiens); details: at 1 µM
# [4] = target: T3, Serine/threonine-protein kinase Nek2 (Homo sapiens) (UniProt P51955); details: at 0.1 µM
# T3 sequence (whole entry): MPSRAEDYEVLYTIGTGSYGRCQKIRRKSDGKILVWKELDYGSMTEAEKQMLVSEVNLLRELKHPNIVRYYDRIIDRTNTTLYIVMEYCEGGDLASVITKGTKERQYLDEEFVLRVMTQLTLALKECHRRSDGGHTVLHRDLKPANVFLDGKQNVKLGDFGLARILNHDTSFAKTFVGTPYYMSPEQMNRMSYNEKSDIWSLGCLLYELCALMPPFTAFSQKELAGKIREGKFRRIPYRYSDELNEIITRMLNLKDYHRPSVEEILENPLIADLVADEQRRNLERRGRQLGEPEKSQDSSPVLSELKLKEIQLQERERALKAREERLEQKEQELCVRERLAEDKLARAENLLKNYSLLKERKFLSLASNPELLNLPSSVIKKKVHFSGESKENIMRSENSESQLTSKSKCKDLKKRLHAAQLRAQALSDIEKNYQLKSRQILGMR
# [5] = target: T3, Serine/threonine-protein kinase Nek2 (Homo sapiens); details: at 1 µM
# [6] = target: Serine/threonine-protein kinase Nek6 (Homo sapiens) (UniProt Q9HC98); details: at 0.1 µM
# [7] = target: Serine/threonine-protein kinase Nek6 (Homo sapiens) (UniProt Q9HC98); details: at 1 µM
# [8] = target: Serine/threonine-protein kinase Nek7 (Homo sapiens) (UniProt Q8TDX7); details: at 0.1 µM
# [9] = target: Serine/threonine-protein kinase Nek7 (Homo sapiens) (UniProt Q8TDX7); details: at 1 µM
# [10] = target: T4, Serine/threonine-protein kinase Nek9 (Homo sapiens) (UniProt Q8TD19); details: at 0.1 µM
# T4 sequence (whole entry): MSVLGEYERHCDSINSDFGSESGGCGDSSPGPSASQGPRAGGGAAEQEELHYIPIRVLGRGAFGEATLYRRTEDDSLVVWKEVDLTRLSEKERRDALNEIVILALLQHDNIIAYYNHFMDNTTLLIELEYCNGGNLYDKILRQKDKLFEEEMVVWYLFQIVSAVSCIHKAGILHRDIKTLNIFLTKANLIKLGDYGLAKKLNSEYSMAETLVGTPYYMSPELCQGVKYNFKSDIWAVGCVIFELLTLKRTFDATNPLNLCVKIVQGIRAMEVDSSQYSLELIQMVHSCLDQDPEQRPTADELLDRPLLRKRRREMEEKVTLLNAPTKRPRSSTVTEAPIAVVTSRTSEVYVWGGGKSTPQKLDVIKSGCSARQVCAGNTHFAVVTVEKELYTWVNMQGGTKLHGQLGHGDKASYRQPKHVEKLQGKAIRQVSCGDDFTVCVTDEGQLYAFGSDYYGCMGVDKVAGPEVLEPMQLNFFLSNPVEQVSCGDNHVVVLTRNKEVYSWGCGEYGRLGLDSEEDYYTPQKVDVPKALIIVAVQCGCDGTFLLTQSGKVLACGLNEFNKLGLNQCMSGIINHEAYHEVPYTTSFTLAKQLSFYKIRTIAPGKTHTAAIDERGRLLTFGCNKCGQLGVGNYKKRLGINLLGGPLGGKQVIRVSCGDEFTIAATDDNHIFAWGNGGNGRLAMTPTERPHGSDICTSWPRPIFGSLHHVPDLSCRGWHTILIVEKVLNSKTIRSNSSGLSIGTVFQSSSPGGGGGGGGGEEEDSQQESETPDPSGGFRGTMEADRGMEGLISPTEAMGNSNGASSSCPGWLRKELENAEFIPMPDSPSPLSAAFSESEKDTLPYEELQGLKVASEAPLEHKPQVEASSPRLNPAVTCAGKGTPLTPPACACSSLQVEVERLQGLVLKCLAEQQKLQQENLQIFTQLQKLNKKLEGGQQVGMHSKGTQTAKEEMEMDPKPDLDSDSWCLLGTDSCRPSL
# [11] = target: T4, Serine/threonine-protein kinase Nek9 (Homo sapiens); details: at 1 µM
# [12] = target: Serine/threonine-protein kinase PLK1 (Homo sapiens) (UniProt P53350); details: at 0.1 µM
# [13] = target: Serine/threonine-protein kinase PLK1 (Homo sapiens) (UniProt P53350); details: at 1 µM
# [14] = target: T5, Dual specificity protein kinase TTK (Homo sapiens) (UniProt P33981); details: at 0.1 µM
# T5 sequence (whole entry): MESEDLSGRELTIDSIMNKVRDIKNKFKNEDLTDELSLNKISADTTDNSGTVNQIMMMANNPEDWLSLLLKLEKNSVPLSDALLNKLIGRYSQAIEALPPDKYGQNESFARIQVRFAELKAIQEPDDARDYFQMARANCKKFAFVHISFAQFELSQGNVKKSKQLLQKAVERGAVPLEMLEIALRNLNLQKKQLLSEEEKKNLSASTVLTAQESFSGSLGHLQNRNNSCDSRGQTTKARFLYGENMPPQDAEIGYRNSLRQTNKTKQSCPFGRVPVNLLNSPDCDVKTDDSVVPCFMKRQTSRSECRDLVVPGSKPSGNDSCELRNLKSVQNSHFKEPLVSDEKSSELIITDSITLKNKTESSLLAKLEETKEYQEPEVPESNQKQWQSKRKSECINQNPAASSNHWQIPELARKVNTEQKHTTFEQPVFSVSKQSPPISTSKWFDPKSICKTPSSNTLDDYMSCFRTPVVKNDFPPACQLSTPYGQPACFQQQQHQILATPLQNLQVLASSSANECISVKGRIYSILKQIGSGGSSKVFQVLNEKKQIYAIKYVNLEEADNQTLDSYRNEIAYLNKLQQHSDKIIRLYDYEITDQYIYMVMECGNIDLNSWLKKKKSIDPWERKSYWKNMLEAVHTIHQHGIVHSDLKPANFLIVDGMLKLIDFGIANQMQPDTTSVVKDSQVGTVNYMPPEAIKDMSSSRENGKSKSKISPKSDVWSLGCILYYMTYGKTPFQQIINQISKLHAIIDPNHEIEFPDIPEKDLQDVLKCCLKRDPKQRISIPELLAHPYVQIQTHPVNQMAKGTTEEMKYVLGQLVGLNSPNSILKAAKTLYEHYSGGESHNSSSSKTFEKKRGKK
# [15] = tested on: T6, Receptor-type tyrosine-protein kinase FLT3 (Homo sapiens), P36888 [D835Y]; details: at 1 µM
# T6 sequence (whole entry): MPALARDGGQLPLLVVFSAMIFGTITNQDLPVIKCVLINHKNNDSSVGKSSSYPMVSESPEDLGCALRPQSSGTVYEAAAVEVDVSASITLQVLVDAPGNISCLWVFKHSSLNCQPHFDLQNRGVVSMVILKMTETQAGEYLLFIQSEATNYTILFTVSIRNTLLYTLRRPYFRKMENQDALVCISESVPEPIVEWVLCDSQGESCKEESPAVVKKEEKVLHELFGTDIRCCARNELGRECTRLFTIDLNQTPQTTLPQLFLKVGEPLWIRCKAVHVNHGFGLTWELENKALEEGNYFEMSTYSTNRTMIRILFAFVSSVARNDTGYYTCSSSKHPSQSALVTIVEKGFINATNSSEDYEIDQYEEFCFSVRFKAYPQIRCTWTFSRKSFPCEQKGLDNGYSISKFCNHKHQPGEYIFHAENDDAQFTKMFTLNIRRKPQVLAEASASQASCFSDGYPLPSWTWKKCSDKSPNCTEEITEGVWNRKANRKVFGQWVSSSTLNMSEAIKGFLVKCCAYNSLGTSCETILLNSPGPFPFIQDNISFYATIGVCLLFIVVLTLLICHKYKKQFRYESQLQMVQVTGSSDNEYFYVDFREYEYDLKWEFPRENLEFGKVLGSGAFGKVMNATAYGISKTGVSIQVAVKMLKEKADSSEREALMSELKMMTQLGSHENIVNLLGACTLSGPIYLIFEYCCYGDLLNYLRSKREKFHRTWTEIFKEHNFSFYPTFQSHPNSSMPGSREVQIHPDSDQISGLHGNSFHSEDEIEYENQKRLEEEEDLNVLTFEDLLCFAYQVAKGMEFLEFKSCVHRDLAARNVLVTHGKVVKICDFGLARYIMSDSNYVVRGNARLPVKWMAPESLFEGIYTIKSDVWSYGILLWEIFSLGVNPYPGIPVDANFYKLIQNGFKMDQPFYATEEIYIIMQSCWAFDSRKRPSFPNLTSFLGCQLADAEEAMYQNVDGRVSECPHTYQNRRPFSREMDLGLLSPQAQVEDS
# [16] = target: Vascular endothelial growth factor receptor 3 (Homo sapiens) (UniProt P35916); details: at 0.1 µM
# [17] = target: Vascular endothelial growth factor receptor 3 (Homo sapiens) (UniProt P35916); details: at 1 µM
# [18] = target: Macrophage colony-stimulating factor 1 receptor (Homo sapiens) (UniProt P07333); details: at 0.1 µM
# [19] = target: Macrophage colony-stimulating factor 1 receptor (Homo sapiens) (UniProt P07333); details: at 1 µM
# [20] = target: Tyrosine-protein kinase Fyn (Homo sapiens) (UniProt P06241); details: at 0.1 µM
# Tyrosine-protein kinase Fyn (Homo sapiens), sequence (P06241 2-537 limits assumed): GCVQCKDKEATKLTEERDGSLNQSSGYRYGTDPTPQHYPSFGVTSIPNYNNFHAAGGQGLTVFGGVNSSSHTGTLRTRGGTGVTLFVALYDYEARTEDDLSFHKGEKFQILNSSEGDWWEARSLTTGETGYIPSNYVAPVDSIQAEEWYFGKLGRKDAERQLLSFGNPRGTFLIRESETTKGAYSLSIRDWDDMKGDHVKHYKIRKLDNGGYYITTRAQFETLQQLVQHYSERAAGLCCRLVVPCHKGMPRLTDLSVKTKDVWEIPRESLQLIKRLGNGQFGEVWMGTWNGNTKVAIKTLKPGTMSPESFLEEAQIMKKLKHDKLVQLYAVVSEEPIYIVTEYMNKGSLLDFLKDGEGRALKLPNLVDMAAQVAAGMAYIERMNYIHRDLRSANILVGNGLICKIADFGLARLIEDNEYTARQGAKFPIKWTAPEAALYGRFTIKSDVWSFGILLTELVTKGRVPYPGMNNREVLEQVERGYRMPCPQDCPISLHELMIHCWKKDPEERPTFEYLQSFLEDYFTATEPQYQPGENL
# Serine/threonine-protein kinase Nek7 (Homo sapiens), sequence (Q8TDX7 whole entry, looked up): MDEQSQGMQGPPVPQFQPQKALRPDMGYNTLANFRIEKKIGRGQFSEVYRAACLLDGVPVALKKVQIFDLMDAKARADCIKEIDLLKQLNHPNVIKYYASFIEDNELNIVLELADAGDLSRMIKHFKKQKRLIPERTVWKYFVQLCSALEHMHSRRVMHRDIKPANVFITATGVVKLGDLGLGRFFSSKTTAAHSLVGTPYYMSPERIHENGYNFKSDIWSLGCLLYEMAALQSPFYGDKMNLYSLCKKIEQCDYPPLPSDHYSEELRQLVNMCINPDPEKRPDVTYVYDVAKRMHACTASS
# Serine/threonine-protein kinase Nek6 (Homo sapiens), sequence (Q9HC98 whole entry): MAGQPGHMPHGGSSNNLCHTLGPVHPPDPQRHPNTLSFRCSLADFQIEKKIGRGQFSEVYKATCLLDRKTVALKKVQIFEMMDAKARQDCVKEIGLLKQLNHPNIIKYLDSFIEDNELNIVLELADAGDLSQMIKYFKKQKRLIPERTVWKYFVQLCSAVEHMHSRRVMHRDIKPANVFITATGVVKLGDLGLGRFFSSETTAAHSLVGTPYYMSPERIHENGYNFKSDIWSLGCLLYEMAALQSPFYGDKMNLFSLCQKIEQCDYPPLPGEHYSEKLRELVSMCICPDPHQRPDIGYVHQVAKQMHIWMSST
# Serine/threonine-protein kinase PLK1 (Homo sapiens), sequence (P53350 whole entry): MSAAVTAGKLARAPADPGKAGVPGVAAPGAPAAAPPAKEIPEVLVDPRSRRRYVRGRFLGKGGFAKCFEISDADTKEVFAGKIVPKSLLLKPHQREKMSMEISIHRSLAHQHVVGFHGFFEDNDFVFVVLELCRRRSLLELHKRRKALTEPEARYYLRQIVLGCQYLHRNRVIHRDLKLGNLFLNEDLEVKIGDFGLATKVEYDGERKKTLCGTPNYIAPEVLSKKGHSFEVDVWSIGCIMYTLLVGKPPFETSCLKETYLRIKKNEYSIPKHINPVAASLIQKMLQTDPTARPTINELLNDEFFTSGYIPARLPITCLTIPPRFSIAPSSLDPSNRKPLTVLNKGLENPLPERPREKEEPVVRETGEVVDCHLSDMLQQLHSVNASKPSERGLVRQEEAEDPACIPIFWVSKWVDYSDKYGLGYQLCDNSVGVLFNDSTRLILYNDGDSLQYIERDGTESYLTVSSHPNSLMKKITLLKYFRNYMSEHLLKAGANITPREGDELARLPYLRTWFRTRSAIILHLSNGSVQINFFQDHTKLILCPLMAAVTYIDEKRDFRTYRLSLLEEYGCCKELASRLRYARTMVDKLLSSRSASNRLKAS
# Vascular endothelial growth factor receptor 3 (Homo sapiens), sequence (P35916 whole entry): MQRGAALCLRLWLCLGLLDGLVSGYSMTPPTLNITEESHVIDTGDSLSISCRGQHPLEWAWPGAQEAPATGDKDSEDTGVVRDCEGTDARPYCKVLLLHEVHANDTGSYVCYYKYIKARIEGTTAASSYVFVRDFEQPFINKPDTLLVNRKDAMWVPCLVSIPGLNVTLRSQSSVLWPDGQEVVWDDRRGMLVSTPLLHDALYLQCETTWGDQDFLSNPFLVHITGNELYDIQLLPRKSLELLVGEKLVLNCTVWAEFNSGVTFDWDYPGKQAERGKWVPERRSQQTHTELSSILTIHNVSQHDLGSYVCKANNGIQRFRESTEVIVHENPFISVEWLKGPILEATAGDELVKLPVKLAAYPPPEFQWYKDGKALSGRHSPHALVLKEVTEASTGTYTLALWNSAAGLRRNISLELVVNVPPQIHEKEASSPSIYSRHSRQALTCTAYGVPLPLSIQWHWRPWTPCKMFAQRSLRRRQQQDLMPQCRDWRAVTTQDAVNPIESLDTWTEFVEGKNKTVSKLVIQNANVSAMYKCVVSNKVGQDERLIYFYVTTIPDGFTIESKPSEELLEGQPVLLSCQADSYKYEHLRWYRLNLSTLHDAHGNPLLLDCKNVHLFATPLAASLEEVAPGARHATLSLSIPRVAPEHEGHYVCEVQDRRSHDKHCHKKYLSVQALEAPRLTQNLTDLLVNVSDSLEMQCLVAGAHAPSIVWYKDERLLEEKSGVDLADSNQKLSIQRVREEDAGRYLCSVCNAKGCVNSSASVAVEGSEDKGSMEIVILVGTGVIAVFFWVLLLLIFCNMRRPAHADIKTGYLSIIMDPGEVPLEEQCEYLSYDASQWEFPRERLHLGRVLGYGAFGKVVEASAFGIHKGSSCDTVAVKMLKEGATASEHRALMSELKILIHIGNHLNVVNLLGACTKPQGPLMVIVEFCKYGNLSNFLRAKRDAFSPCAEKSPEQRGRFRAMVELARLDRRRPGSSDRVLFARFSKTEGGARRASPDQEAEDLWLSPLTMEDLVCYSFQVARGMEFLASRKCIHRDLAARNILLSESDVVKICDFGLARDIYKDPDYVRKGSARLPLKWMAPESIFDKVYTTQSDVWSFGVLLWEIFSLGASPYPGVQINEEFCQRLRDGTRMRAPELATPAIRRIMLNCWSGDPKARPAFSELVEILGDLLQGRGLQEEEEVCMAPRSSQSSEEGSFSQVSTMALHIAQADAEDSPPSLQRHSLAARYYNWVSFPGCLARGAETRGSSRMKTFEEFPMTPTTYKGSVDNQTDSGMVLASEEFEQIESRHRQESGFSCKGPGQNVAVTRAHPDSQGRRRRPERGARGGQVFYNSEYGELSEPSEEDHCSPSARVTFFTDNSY
# Macrophage colony-stimulating factor 1 receptor (Homo sapiens), sequence (P07333 whole entry): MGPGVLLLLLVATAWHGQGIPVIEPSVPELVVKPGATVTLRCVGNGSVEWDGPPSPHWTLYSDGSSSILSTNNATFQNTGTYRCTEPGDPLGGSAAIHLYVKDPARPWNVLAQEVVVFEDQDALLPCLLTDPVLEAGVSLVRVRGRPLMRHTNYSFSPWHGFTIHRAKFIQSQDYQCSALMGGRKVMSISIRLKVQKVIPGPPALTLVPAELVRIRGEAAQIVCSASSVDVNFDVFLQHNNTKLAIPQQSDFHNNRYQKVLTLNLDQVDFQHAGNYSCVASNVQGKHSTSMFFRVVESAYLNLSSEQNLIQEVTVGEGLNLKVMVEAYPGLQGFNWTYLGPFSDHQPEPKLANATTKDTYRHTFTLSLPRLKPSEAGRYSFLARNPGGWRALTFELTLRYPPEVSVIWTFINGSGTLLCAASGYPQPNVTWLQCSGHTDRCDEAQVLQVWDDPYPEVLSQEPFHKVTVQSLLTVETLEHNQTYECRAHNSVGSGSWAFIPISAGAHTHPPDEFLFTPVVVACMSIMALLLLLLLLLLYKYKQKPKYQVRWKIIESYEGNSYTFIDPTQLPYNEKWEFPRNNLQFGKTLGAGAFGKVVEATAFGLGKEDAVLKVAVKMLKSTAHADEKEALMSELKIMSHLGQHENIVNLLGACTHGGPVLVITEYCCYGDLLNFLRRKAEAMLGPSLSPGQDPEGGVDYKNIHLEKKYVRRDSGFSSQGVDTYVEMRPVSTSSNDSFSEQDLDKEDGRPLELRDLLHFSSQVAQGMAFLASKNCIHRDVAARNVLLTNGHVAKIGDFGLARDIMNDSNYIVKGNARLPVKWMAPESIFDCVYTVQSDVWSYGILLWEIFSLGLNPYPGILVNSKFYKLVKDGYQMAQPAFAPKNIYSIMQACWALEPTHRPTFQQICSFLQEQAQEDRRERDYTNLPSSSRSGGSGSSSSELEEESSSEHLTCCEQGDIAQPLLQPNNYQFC
compound,measurement,setting,value
NS(=O)(=O)c1ccc(N/N=C2\C(=O)Nc3ccc(C(=O)NCc4ccncc4)cc32)cc1,inhibition,[1],49.1%
same,inhibition,[2],1.96%
same,inhibition,[3],4.03%
same,inhibition,[4],4.39%
same,inhibition,[5],3.78%
same,inhibition,[6],3.86%
same,inhibition,[7],5.08%
same,inhibition,[8],3.8%
same,inhibition,[9],4.4%
same,inhibition,[10],9.13%
same,inhibition,[11],9.05%
same,inhibition,[12],3.77%
same,inhibition,[13],2.52%
same,inhibition,[14],37.6%
same,inhibition,[15],34.3%
same,inhibition,[16],16.7%
same,inhibition,[17],48.7%
same,inhibition,[18],3.12%
same,inhibition,[19],8.74%
same,inhibition,[20],9.13%
